Screening results from PubChem BioAssay.
USP8 block – blocks human USP8 ubiquitin-rhodamine cleavage; inhibition, % at 20 µM; P40818; hit rate 4.2% among 47,000; AID 1645853; purified USP8, Ub-rhodamine cleavage fluorescence, 30 min
USP7 block – human USP7 deubiquitinase inhibition | purified USP7, Ub-rhodamine cleavage fluorescence | hit rate 0.3% among 47,000 | inhibition, % at 20 µM
UCHL1 inh – inhibitors of human UCHL1 deubiquitinase. inhibition, % at 20 µM. P09936. purified UCHL1, Ub-rhodamine cleavage fluorescence. hit rate 0.2% among 47,000
OTUD3 inh – inhibitors of human OTUD3 deubiquitinase; Q5T2D3; purified OTUD3, Ub-rhodamine fluorescence, 2 h; inhibition, % at 25 µM; hit rate 0.7% among 47,000; AID 1645858
USP17 inh – human USP17-like deubiquitinase inhibition; purified USP17, Ub-rhodamine cleavage fluorescence, 3 h; inhibition, % at 50 µM; hit rate 6.5% among 47,000; AID 1645855
USP10 inh – blocks human USP10 ubiquitin-rhodamine cleavage; inhibition, % at 20 µM; hit rate 1.1% among 47,000; AID 1645856; purified USP10, Ub-rhodamine fluorescence, 60 min; Q14694
A number is an active result; – = inactive; · = not tested or not shown. Shown are actives, neighbours in structure and some others; about 9.2% of the full set was active somewhere. Cut-off read from the data, not from the text of the source: active = inhibition above about 30%; inactive = the rest.

SMILES	USP8 block	USP7 block	UCHL1 inh	OTUD3 inh	USP17 inh	USP10 inh
N#Cc1c(-c2ccc(Cl)cc2)cc(-c2cccc(Br)c2)[nH]c1=O	51.7	–	–	–	–	–
O=c1c2cnc(N3CCCCC3)nc2ccn1Cc1ccc2c(c1)OCO2	41.6	–	–	–	–	–
O=C(Cn1c(-c2nc(-c3ccccc3)no2)cccc1=O)Nc1ccccc1	–	–	–	–	34	–
COc1ccc(NC(=O)Cn2c(=O)n(C3CCCC3)c(=O)c3cc(OC)c(OC)cc32)cc1OC	–	–	–	–	39.5	–
CCc1cccc2c(C(=O)COC(=O)C(NC(=O)c3cccc(S(=O)(=O)N4CCOCC4)c3)C(C)C)c[nH]c12 (configuration not stated)	–	–	–	–	–	–
Cc1cc(C)cc(OCC(=O)Nc2ccc3nsnc3c2)c1	–	–	–	–	–	–
COc1ccc(-c2cc3c(=O)n(CC(=O)Nc4ccc(Cl)cc4)ccn3n2)cc1	–	–	–	–	–	–
O=C(NCc1noc(-c2ccc(F)cc2)n1)C1CC1c1ccccc1 (configuration not stated)	–	–	–	–	–	–
COc1cc(C2C3=C(CC(c4ccccc4)CC3=O)Nc3ccccc3N2C(=O)C2CC2)cc(OC)c1OC (configuration not stated)	–	·	–	–	45	–
COc1cccc(NC(=O)C2CCC(=O)N2S(=O)(=O)c2ccccc2)c1 (configuration not stated)	–	–	–	–	–	–
CC12CCc3occc3C1CCC13CC(CCC12)C(O)(CO)C3 (configuration not stated)	–	–	–	–	–	–
COc1ccc(NC(=O)c2nnn(-c3ccc(F)cc3)c2C)cc1	–	–	–	–	48	–
CN(C)S(=O)(=O)c1cccc(NC(=O)c2cc(-c3cccs3)on2)c1	–	–	–	–	–	–
Cc1ccc(-n2nnc(C(=O)Nc3ccccc3F)c2C)cc1C	–	–	–	–	56	–
O=C(COc1ncnc2ccccc12)Nc1ccc(OCc2ccccc2)cc1	–	–	–	–	48	–
COc1ccc(CN2CCc3oc(C)c(C(=O)NCc4cccnc4)c3C2)cc1	–	–	–	–	–	–
COc1ccc(CNC(=O)CCCn2ncc3ccc(C)cc32)cc1	–	–	–	–	–	–
O=C(Nc1noc2ccccc12)c1ccco1	46.6	–	–	–	–	–
CCOc1ccccc1NC(=O)Cn1nnc(C(=O)Nc2cc(C)cc(C)c2)c1N	–	–	–	–	·	–
CCC(C)N(CCNC(=O)CC1Oc2ccccc2NC1=O)C1CCCCC1 (configuration not stated)	–	–	–	–	–	–
O=c1c(-n2cncn2)c[nH]n1-c1ccc(F)cc1F	–	–	–	–	–	–
Cc1cccc(CNS(=O)(=O)c2ccc(-c3cc(C)no3)s2)c1	–	–	–	–	36.1	–
Cn1c(=O)c(C(=O)Nc2ccc(Br)cc2)nc2ccccc21	77	–	–	–	–	–
CCCc1c(C(=O)NC2CCCCC2)cnn1-c1ccc(Cl)cc1	–	–	–	–	35.6	–
COc1ccccc1-c1nc(Cn2nnc(C(=O)Nc3cc(C)cc(C)c3)c2N)c(C)o1	–	–	–	–	66	–
CCOc1ccccc1NC(=O)Cn1c(=O)n(CCC(=O)NC2CCCC2)c(=O)c2ccccc21	–	–	–	–	41.4	–
CCc1cc2c3c([nH]c2cc1S(=O)(=O)N1CCCCC1)CCCC3=O	–	–	–	–	–	–
Cc1cc2n(n1)CC(C)(C(=O)NCc1ccccc1)N(c1ccc3c(c1)OCCO3)C2=O (configuration not stated)	–	–	–	–	–	–
CCCN1CCN(c2nc(-c3cccc(OC)c3OC)no2)CC1	–	–	–	–	–	–
Cc1cc(C(=O)N2CCCCC2c2ccn[nH]2)c2c(C)noc2n1 (configuration not stated)	–	–	–	–	–	–
